Shown are actives, neighbours in structure and some others; about 12% of the full set was active somewhere.
Pf growth 96h – P. falciparum growth inhibition at 96 hours; hit rate 6.9% among 320,000; Potency, µM (titrated, usually from 28.7 µM), for the others: at the top dose activity change, negative = inhibition, actives largely listed as inhibitors; AID 504834; P. falciparum luciferase reporter growth, 96 h; further: on the % scale 0 is the no-effect control and ±100 the full control effect
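Delayed-death screen, second-generation endpoint: infected erythrocytes, 2% hematocrit, 0.05% parasitemia final; 96 hours at 37 C, 5% CO2; luciferase detection reagent; luminescence decrease equals reduced growth.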
AmpC inh no detg – AmpC beta-lactamase inhibition without detergent | P00811 | AmpC nitrocefin hydrolysis, absorbance 480 nm, 0.0001% Triton | Potency, µM (series often up to 57.1 µM), without a hit: at the highest dose activity change, negative = inhibition, hits mostly inhibitors | hit rate 0.52% among 330,000 | AID 485341;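 further: plate controls were no compound for no effect and no enzyme for full effect; nearly all actives have a fitted effect of over 20% in size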
Target sequence (P00811 whole entry, looked up): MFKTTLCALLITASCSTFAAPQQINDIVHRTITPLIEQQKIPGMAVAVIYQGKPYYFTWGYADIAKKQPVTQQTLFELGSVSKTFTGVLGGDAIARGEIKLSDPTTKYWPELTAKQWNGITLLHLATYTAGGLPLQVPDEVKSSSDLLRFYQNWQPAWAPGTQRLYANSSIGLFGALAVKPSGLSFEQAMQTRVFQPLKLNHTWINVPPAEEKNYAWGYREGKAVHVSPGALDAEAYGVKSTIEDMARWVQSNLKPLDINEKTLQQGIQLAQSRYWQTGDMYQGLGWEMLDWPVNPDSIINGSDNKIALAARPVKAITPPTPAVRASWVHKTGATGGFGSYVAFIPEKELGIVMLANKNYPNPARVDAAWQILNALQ
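20 mM phosphate pH 7.0 + 0.01% (detergent screen) or 0.0001% Triton X-100; 5.3 nM AmpC reagent; cpd preinc 15 min RT; nitrocefin (800 uM stock) to start; A480 q20 s × 4 min; Activity was normalised to no-enzyme and no-compound control wells.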
AmpC detergent – AmpC beta-lactamase inhibition with detergent present; hit rate 0.041% among 370,000; AmpC hydrolysis of nitrocefin, absorbance 480 nm, 0.01% Triton; Potency, µM (top dose mostly 114 µM), for inactives: at the top dose activity change, negative = inhibition, most hits filed as inhibitors; P00811;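 further: 0% = no-compound wells and -100% = no-enzyme wells; nearly all actives have a fitted effect of over 25% in size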
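AmpC (5.3 nM in the dispensed reagent) in 20 mM phosphate pH 7.0 with 0.01% (detergent screen) or 0.0001% Triton X-100 was preincubated with compounds for 15 min at room temperature. Nitrocefin was then added from an 800 uM solution, and hydrolysis was followed at 480 nm.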
Pf growth 48h – inhibits P. falciparum growth in the first generation, 48 h | hit rate 5.9% among 310,000 | P. falciparum luciferase growth in erythrocytes, 48 h | Potency, µM (highest dose often 28.7 µM), without a hit: top-dose activity change, negative = inhibition, most hits filed as inhibitors | AID 504832; further: on the % scale 0 is the no-effect control and ±100 the full control effect
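A one-generation exposure of luciferase-tagged malaria parasites in RPMI 1640/Albumax erythrocyte culture, 37 C and 5% CO2. Inhibition is inferred from decreased luminescence after adding detection reagent.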
Sm TGR inh – blocks Schistosoma mansoni thioredoxin glutathione reductase | purified TGR, DTNB reduction, TNB absorbance 405 nm | Potency, µM (top dose mostly 114 µM), for the others: top-dose activity change, negative = inhibition, usual class: inhibitors | hit rate 3% among 360,000 | AID 485364; further: on the % scale 0 is the no-effect control and ±100 the full control effect; nearly all actives have a fitted effect of over 60% in size
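First, TGR (20 nM dispensed) and NADPH were mixed with compound. Second, a 15 min room-temperature incubation followed. Third, further NADPH and then DTNB were added to start the reaction. Finally, TNB absorbance was monitored kinetically.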
SARS PLP yeast – inhibitors of SARS-CoV papain-like protease in yeast | hit rate 0.19% among 330,000 | Potency, µM (titrated, usually from 32.9 µM), for the others: top-dose activity, positive = growth rescue, most hits filed as activators | S. cerevisiae expressing SARS-CoV PLpro, growth rescue; calls by dose curve; further: 0% is about no effect; nearly all actives have a fitted effect of over 55% in size
* hit, by the source's call; ? = inconclusive; · = no result shown; [ ] = remark or other dose. Unless noted, the call rests on the fitted dose curve; in most records, active means well fitted curve in the direction sought with a large enough effect; inconclusive means small, poorly fitted or top-dose-only effect, or another doubt; inactive means no such curve, though single readings can be large; an effect the other way counts as inactive or inconclusive. Potency means the concentration at half of the fitted maximal effect.

SMILES	Pf growth 96h	AmpC inh no detg	AmpC detergent	Pf growth 48h	Sm TGR inh	SARS PLP yeast
CCC(C)NC(=O)c1ccccc1NC(=O)C1COc2ccccc2O1 (stereo not given)	?	-15%	7%	1.2µM*	11%	-2%
COc1cc(NC(=O)Cn2cnc3c(OCc4ccccc4)ncnc32)cc(OC)c1OC	·	43%	·	·	·	1%
CC(=O)Nc1ccc(NC(=O)C2C3C=CC(C3)C2C(=O)O)cc1 (stereo not given)	1.7µM*	-14%	-15%	6%	5%	2%
CCC(=O)N1N=C(c2c(-c3ccccc3)c3cc(Cl)ccc3[nH]c2=O)CC1c1ccco1 (stereo not given)	?	-7%	-1%	10µM*	-21%	5%
COC(=O)c1cccc(Cn2c(Cl)c(/C=N/NC(=O)c3ccco3)sc2=O)c1	8.3µM*	-45%	-2%	9.3µM*	35µM*	-1%
NC(=O)C1Cc2ccccc2CN1C(=O)c1nn(Cc2ccccc2)c(=O)c2ccccc12 (stereo not given)	5.9µM*	65%	8%	9.3µM*	2%	2%
Cc1cccc(NC(=O)N2CCC(N3CCN(Cc4ccccc4)C(=O)C3=O)CC2)c1C	·	·	-2%	·	0%	·
CCNc1nc(Oc2ccc(C(=O)OCC)cc2)nc(SC)n1	6%	-7%	-10%	12µM*	-25%	-10%
O=C(CCNS(=O)(=O)c1ccc2c(c1)CCC(=O)N2)NCc1ccc2c(c1)OCO2	-10%	-19%	-3%	9%	-3%	6%
COc1cc(NC(=O)c2cc3cc4ccc(C)cc4nc3o2)cc(OC)c1OC	·	·	2%	·	0%	·
COc1ccc(Cl)cc1C(=O)Nc1nnn(C)n1	21%	-20%	?	21%	4%	-1%
Cc1cccc(N2CCN(C(=O)C3CCN(c4nnc(-n5cccc5)s4)CC3)CC2C)c1 (stereo not given)	?	133%	-15%	13µM*	-8%	-14%
CCc1ccc(NC(=O)CSC2=Nc3ccccc3C3=NC(CCC(=O)NCCc4ccccc4)C(=O)N23)cc1 (stereo not given)	·	·	8%	·	-2%	·
CCN1CCN(CCC(=O)Nc2cc(C)ccc2C)CC1	?	-3%	5%	52%	-3%	2%
CCC(Sc1nc2ccsc2c(=O)n1-c1ccc(Cl)c(C)c1)C(=O)NCc1ccco1 (stereo not given)	12µM*	-42%	-4%	13µM*	?	-27%
Cn1nnnc1SCC(=O)N(C1CCCCC1)C1CCS(=O)(=O)C1 (stereo not given)	-16%	16%	-5%	25%	-1%	1%
CCOc1ccc(C2C=C(c3ccc(F)cc3)Nc3ncnn32)cc1 (stereo not given)	·	-12%	-7%	12µM*	28µM*	-11%
Cc1ccccc1NC(=O)c1ccc2c(c1)N(C)CCS2	13µM*	-23%	-4%	39%	10%	-1%
O=C(Nc1ccccc1NC(=O)c1ccco1)c1ccccc1	38%	-8%	3%	6%	1%	0%
COCCn1c(C)cc(C(=O)CN2CCCCC2)c1C	14%	14%	-1%	-7%	-23%	0%
C[C@H](NC(=O)c1nc[nH]c1C(=O)N[C@@H](CCCCNC(=O)OC(C)(C)C)C(=O)OC(C)(C)C)C(=O)OC(C)(C)C	13µM*	164%	3%	9.3µM*	4%	1%
CC(C)NC(=O)c1ccccc1NC(=O)C1COc2ccccc2O1 (stereo not given)	-17%	-27%	-1%	10µM*	-7%	-5%
CCn1c(N)c(C(=O)Nc2ccccc2C(=O)OC)sc1=S	13µM*	-20%	0%	61%	6%	0%
CCOC(=O)C(CCc1ccccc1)NC(C)C(=O)N1Cc2ccccc2CC1C(=O)O (stereo not given)	-7%	·	·	-4%	·	·
CCc1nnc(NC(=O)c2ccc(S(=O)(=O)N3CCCCCC3)cc2)s1	·	-15%	-4%	2%	0%	1%
SMILES	Pf growth 96h	AmpC inh no detg	AmpC detergent	Pf growth 48h	Sm TGR inh	SARS PLP yeast
O=C(/C=C/c1cc([N+](=O)[O-])ccc1OC(F)F)Nc1cccc(OC(F)F)c1	8.3µM*	-37%	?	?	-3%	18%
COc1ccc(C(C[N+](=O)[O-])c2c(-c3ccccc3)cc3ccccn23)cc1OC (stereo not given)	?	·	-4%	?	7.9µM*	·
CCOc1ccc(Sc2cc(C(=O)NC(C)CC)c3ccccc3n2)cc1 (stereo not given)	·	·	8%	·	-3%	·
CC(C)(C)c1ccc(/C=N/NC(=O)C[n+]2ccccc2)cc1	-19%	8%	-2%	?	11%	-5%
CCOC(=O)c1ccccc1NC(=O)CN1CCCN(Cc2cccc(Cl)c2)S1(=O)=O	·	·	-4%	·	4%	·
O=C(NC1CC1)c1ccc2c(c1)N(Cc1ccccc1)CCS2	12µM*	-17%	0%	-23%	-19%	-6%
Cc1[nH]c2ccccc2c1C(C[N+](=O)[O-])c1ccco1 (stereo not given)	-17%	-28%	3%	3%	22µM*	-6%
Cc1cccc([C@@H]2[C@@H]3C(=O)N(Cc4ccccc4)C(=O)[C@@H]3[C@]3(Cc4ccc(Cl)cc4)C(=O)N(c4ccccc4)C(=O)N23)c1	?	-33%	-10%	?	3%	7%
C/C(=N\NC(=O)c1cc2ccccc2cc1O)c1cccs1	13%	?	-7%	57%	9%	-4%
Cc1ccn2c(=O)nc(SCC(=O)NCc3ccccc3Cl)nc2c1	-19%	-20%	?	10%	-16%	8%
COc1cc(OC)cc(C(=O)NNC(=O)c2cc(S(=O)(=O)N3CCOCC3)ccc2F)c1	?	-32%	6%	-10%	-1%	2%
O=C(/C=C/c1ccco1)Nc1ccc2nc3n(c(=O)c2c1)CCCC3	?	21%	4%	64%	32µM*	-1%
Cc1ccc(CNC(=O)C2CCC(=O)N(CCc3cccc(F)c3)C2)cc1 (stereo not given)	96%	98%	3%	11%	-29%	?
CCCn1c(CCC(=O)O)ccc1-c1ccccc1	-14%	-27%	?	0%	-30%	2%
CCOC(=O)c1c2ccccc2[n+]([O-])n1[C@@H](C)C(N)=O	54%	0%	-14%	-22%	1%	-1%
COc1ccc(NC(=O)c2cc(-c3ccccc3O)n[nH]2)cc1Cl	2.1µM*	-58%	1%	2.6µM*	0%	2%
O=C1c2ccccc2C(=O)N1Cc1nc2ccccc2c(=O)n1CCCN1CCOCC1	18%	3%	-6%	4%	35µM*	-6%
C=CCN(C(=O)CCS(=O)(=O)c1cccc2nsnc12)c1ccccc1	-2%	-6%	-11%	-13%	25µM*	-12%
Cc1ccc(C(=O)N2CCCC(N3CCN(c4ccccc4C)CC3)C2)c(=O)[nH]1 (stereo not given)	0%	18%	-9%	-8%	-34%	11%
O=C(Nc1nnc(S(=O)(=O)N2CCCc3ccccc32)s1)c1ccccc1Br	·	·	16%	·	1%	·
N/C(Cc1ccc(Cl)c(Cl)c1)=N\OC(=O)c1ccc(Br)o1	15µM*	-41%	4%	15µM*	17%	-6%
CCN1CCN(c2cc(C)c3cc(NC(=O)/C=C/c4ccc(C)cc4)ccc3n2)CC1	·	·	7%	·	1%	·
COC(=O)C1=C(C)NC(C)=C(C(=O)OC)C1c1ccc(-c2cccc(Cl)c2Cl)o1	?	-57%	7%	?	?	8%

Source: PubChem BioAssay (National Center for Advancing Translational Sciences (NCATS))
